# From article PMC4336329 (PLoS ONE, 2015)
# Hit rate of the full screen: of about 310,000 compounds, about 14,000 (4.5%) showed an effect of 50% or more. Effects have a minus sign here. For the sample, strong results were picked, then their nearest neighbours and some compounds at random.
# Molecular target: human ether-à-go-go-related gene (hERG) potassium channel (human, UniProt Q12809)
# Assay: primary screen, population patch clamp on CHO cells stably expressing hERG; higher = less effect of the substance
# 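Note: peak tail current of the secondary pulse compared with the same well before compound.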
# human ether-à-go-go-related gene (hERG) potassium channel, sequence (Q12809 whole entry, looked up): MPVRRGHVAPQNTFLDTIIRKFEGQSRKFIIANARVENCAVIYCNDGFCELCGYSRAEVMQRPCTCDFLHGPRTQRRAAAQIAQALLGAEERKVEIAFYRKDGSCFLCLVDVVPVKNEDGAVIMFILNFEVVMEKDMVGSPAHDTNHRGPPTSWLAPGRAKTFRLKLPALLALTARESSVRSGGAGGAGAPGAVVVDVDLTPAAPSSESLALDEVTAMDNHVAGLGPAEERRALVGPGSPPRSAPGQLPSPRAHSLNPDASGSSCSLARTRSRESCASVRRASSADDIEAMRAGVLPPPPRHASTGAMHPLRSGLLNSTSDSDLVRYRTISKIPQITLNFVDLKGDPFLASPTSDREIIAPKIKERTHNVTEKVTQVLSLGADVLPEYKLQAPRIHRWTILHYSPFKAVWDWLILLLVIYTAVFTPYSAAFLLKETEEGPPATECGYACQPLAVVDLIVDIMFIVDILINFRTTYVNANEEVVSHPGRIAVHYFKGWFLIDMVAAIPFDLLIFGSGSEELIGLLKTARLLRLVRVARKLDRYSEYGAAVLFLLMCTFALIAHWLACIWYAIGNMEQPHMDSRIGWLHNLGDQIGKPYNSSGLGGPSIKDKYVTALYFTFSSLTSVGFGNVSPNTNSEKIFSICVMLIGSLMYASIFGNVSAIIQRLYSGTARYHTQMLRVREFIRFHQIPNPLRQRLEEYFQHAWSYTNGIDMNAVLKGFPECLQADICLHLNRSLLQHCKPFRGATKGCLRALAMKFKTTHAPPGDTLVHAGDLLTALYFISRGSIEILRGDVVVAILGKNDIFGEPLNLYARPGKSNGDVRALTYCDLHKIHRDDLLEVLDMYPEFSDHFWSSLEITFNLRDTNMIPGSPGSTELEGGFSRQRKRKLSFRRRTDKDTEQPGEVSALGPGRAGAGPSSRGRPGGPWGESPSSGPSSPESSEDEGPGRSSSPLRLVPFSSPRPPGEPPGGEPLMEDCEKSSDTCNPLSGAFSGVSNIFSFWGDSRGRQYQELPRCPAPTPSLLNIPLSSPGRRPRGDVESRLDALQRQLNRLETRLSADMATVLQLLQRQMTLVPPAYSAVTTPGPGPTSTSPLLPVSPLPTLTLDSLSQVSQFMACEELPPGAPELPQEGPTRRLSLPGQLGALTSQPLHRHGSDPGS
row,SMILES,"hERG current change (%, negative = inhibition) at 10uM [%]"
1,CCc1ccc(CC2(O)CC(C)N(C)CC2C)cc1 (centres unmarked),-29.7
2,O=C(N/N=C/c1cccs1)c1cnccn1,-1.91
3,COc1ccc(NC(=O)NC2(C(=O)N3CCN(C)CC3)CCCCC2)cc1,9.88
4,Cc1onc(-c2ccccc2)c1C(=O)Nc1sc2c(c1C(N)=O)CCC2,6.44
5,COc1ccc(-c2nnc(SCC(=O)NCC3CCCO3)n2C)cc1 (centres unmarked),9.8
6,O=C1CN(C(=O)c2ccccc2F)C(c2ccc(F)cc2)c2cc(Br)ccc2N1 (centres unmarked),-23
7,Cc1ccc2nc(SCC(=O)NCc3ccco3)nc(=O)n2c1,8.08
8,CCCN(c1ccccc1F)S(=O)(=O)c1cc(-c2cc(C)no2)ccc1OC,6.91
9,COc1ccc(C)cc1S(=O)(=O)N(C)CC(=O)N1CCC(C)CC1,22.8
10,Cl.OC(COc1ccc(F)cc1)CN1CCN(c2ccccc2F)CC1 (centres unmarked),-66.6
11,Clc1ccc(-c2noc(CN(Cc3ccccn3)CC3CCCO3)n2)cc1 (centres unmarked),-28.5
12,COc1ccc(CNC(=O)CCSCc2ccc(C)cc2)cc1,-16.2
13,Cc1ccc(-c2nc(P(=O)(c3ccccc3)c3ccccc3)c(N3CCOCC3)o2)cc1,-38.3
14,C[C@H](NC(=O)OC(C)(C)C)C(=O)N/N=C/c1ccc2nccnc2c1,21.7
15,CCc1c(C)n([O-])c2c([n+]1=O)CCC2,13.1
16,Cc1c(NC(=O)CSc2nnnn2-c2ccc(C(=O)O)cc2)c(=O)n(-c2ccccc2)n1C,20.8
17,CCc1cc(C(=O)Cc2ccc(F)cc2)c(O)cc1O,-12.7
18,COc1ccccc1CNC(=O)C1CCN(S(=O)(=O)c2ccc(-n3cnnn3)cc2)CC1,-66.9
19,COc1ccc(S(=O)(=O)N(CCC(=O)O)Cc2ccccc2)cc1,13.7
20,CCOC(=O)C1CCN(Cc2cn[nH]c2-c2ccc(C)cc2)CC1,-51.8

row,SMILES,"hERG current change (%, negative = inhibition) at 10uM [%]"
1,CCCCc1cn(C[C@H]2CC[C@@H]([C@@H]3CC[C@H](Cn4cc(CCCC)nn4)O3)O2)nn1,-54.9
2,CCCCNC(=O)c1cn(CC)c2ccc(S(=O)(=O)N3CCCCCC3)cc2c1=O,7.01
3,Cn1c(CCN2CCOCC2)nc2cc(NC(=O)COc3ccc(Cl)cc3)ccc21,-55.4
4,CS(=O)(=O)n1nc(-c2ccco2)nc1N,20.3
5,O=C(O)C(=O)O.c1ccc(COc2ccc(OCCCN3CCCC3)cc2)cc1,-73.8
6,COc1ccc(N2CCN(C(=O)c3cc4c(=O)n(Cc5ccccc5)ccc4nc3C)CC2)cc1,-55.2
7,COc1ccc(Cl)cc1NC(=O)CCN1C(=O)C2C3C=CC(C4CC34)C2C1=O (centres unmarked),-24.4
8,c1csc(-c2nnc(NC3CCCCC3)c3ccccc23)c1,-75.4
9,CCCCCC(=O)Nc1ccc2oc(-c3cccnc3)nc2c1,-6.74
10,CC(=O)N1c2ccc(S(=O)(=O)N3CCCC(C(=O)NCc4ccccc4)C3)cc2CC1C (centres unmarked),13.7
11,CSC1=N/C(=C\c2c(F)cccc2Cl)C(=O)S1,-17.5
12,O=C(NCc1ccccc1F)C1CCCN(C(=O)Nc2ccccc2)C1 (centres unmarked),3.18
13,O=C(Oc1c(CN2CCOCC2)cc(Cl)c2cccnc12)c1cccs1,-21.9
14,Cc1cc(Cl)ccc1C1=CC(=O)C[C@H](c2ccc(F)cc2)C1,15.7
15,COC(=O)N/N=C(\C)c1ccc(C)c([N+](=O)[O-])c1,-0.21
16,COCCNC(=O)C(c1ccc(F)cc1)N(C(=O)CCC(=O)Nc1nccs1)c1ccc(C)cc1 (centres unmarked),-14.1
17,Cc1cc(OCC(=O)NC2CCN(Cc3ccccc3)CC2)c2c(C)cc(=O)oc2c1,-21.4
18,Cc1ccc(C(=O)NCc2ccco2)cc1Br,-11.5
19,CC1CCN(CC(O)COC2CC(C)CCC2C(C)C)CC1.Cl (centres unmarked),-70.4
20,O=C1NNC(=O)C1c1ccccc1,25.7

row,SMILES,"hERG current change (%, negative = inhibition) at 10uM [%]"
1,O=c1c2c(-c3ccccc3)csc2nc2n1CCC2,14.5
2,CCCc1cc(=O)oc2c3c(cc(OCC(=O)NCc4ccncc4)c12)OC(C)(C)CC3,-65
3,O=S(=O)(/C=C/c1ccccc1)N1CCN(Cc2ccccc2)CC1,-25.3
4,CCOC(=O)C(CCCCOc1ccc([N+](=O)[O-])cc1)C(=O)OCC,-54.8
5,CCn1c(SCC(=O)NNC(=O)c2ccc(C)cc2)nnc1-c1ccncc1,-0.879
6,Cc1sc2nc(SCC(=O)Nc3c(C)n(C)n(-c4ccccc4)c3=O)n(C)c(=O)c2c1C,9.4
7,O=C(Cc1ccc([N+](=O)[O-])cc1)Nc1ccc2c(c1)OCO2,-13.9
8,CN1Cc2c(N3CCOCC3)nc3sc(C#N)c(N)c3c2CC1(C)C,-8.57
9,O=C(NCc1nc2ccccc2[nH]1)C1=C[C@H](c2ccccc2)C[C@H](OCCCCO)O1,-36.3
10,COc1ccc(NC(=O)C2CCN(S(=O)(=O)c3c(C)noc3/C=C/N(C)C)CC2)cc1,-15.3
11,CN(CC(=O)N1CCN(c2ccc(F)cc2)CC1)S(=O)(=O)c1ccc(F)cc1,-53.2
12,CCN(CC)CCCn1c2c(c(SCC(=O)Nc3ccc4c(c3)OCO4)nc1=O)CCC2,-44.6
13,O=C(Nc1ccc(N2CCOCC2)nc1)c1ccc(C(F)(F)F)cc1,16.6
14,COc1ccc(NC(=O)CSCC(=O)N2CCN(C(=O)c3ccco3)CC2)cc1,-55.1
15,CC(=O)c1ccc(-n2c(C)ccc2-c2ccccc2)cc1,1
16,Cc1ccc2[nH]c(=O)c(CN(Cc3ccc4c(c3)OCO4)Cc3nnnn3C3CCCC3)cc2c1,4.66
17,CC1(O)CC(=O)N(c2ccccc2)O1 (centres unmarked),-1.7
18,Cc1cccc(C)c1NC(=O)CN(C)C(=O)c1cc(S(=O)(=O)N2CCOCC2)ccc1N1CCCC1,-3.99
19,O=[N+]([O-])c1cc(CS(=O)(=O)Oc2ccc(Cl)cc2)c(O)c([N+](=O)[O-])c1,15.1
